In PubChem BioAssay AID2315 (National Center for Advancing Translational Sciences (NCATS), 2010):
Out of some 290,000 compounds screened, about 27,000 (9.3%) were called active. Shown is part of a subset that was picked to be rich in actives. Unmarked numbers belong to inactive results. No stated cut-off is given here; in the data, active means inhibition mostly above about 28% (no sharp cut-off); inactive means mostly below about 43%.

test: A qHTS for Small Molecule Inhibitors of Shiga Toxin; settings: Vero cells, Shiga toxin protein synthesis inhibition reporter; at 38.7 µM, active compounds read high; further: 0% is about no effect

Structure (SMILES) | inhibition
CC1CCN(C(=O)c2ccc(CSc3ccc(Cl)cc3)cc2)CC1 | 0.865%
Cc1ccc(C(=O)NC(=S)NCc2cccnc2)cc1 | 56% (active)
COc1ccc(NC(=O)CSc2ncnc3[nH]ncc23)cc1 | -13.5%
COc1ccc(-c2nc(SCC(=O)N3CCCC3)n[nH]2)cc1 | 38.5%
CCOc1ccc(NC(=O)COc2ccc(S(=O)(=O)N3CCCC3)cc2)cc1 | 22.6%
Cn1c(NN)nc2sc3c(c2c1=O)CCC3 | 12.5%
CCOC(=O)C1=C(CCc2ccccc2)NC(=O)NC1c1ccc2ccccc2c1 (stereo unspecified) | 2.87%
CN(C)c1ccc(/C=C/C(=O)c2ccc(O)cc2)cc1[N+](=O)[O-] | 48.8% (active)
O=C(Nc1cccc(S(=O)(=O)Nc2ccc(Cl)cc2)c1)c1ccc2c(c1)OCCO2 | 11.3%
CCc1nccn1CCC(=O)N1CCCC(N2CCN(c3ccccc3F)CC2)C1 (stereo unspecified) | -3.27%
CCCNC(=O)c1ccc(N2CCC3(CC2)CC(c2ccc(Cl)cc2)=NO3)c([N+](=O)[O-])c1 | 0.364%
COc1ccc(C(=O)NC(=S)NNC(=O)CCc2ccccc2)cc1 | 18.3%
COc1ccc(C(=O)/C=C/c2ccc(OC3CSC3)cc2)cc1 | 2.97%
COc1cccc(NC(=O)CN(C)C(=O)Cc2ccc(Cl)cc2Cl)c1 | -4.77%
COc1ccc(S(=O)(=O)N2CCC(C(=O)NCc3ccco3)CC2)cc1C | -3.78%
O=C(Nc1cccc(F)c1)NC1CCCc2ccccc21 (stereo unspecified) | -2.03%
O=C(c1cccs1)N1CCCC(c2nc(-c3ccc(F)cc3)no2)C1 (stereo unspecified) | 82.3% (active)
COc1ccc(CCNC(=O)CCC(=O)NC2CCCCC2)cc1OC | 10.5%
CS(=O)(=O)c1ccc2nc(NC(=O)C3CCCCC3)sc2c1 | 22.9%
Cc1cc(O)c(C2(O)C(=O)Nc3ccccc32)cc1C (stereo unspecified) | -0.279%
CCCCCc1ccc(-c2ccc(OCC)cc2)nc1 | 43.4% (active)
Nc1nc(SCC(=O)Nc2ccc(Cl)cc2C(F)(F)F)n[nH]1 | -27.1%
Cc1ccc(NC(=O)c2oc(=O)c3ccccc3c2-c2ccccc2)c(C)c1 | -10.4%
O=[N+]([O-])c1cccc(S(=O)(=O)NCc2ccccn2)c1 | -7.29%

Structure (SMILES) | inhibition
CN(C)CCN(Cc1ccccc1)S(=O)(=O)c1csc(C(N)=O)c1 | -1.58%
COc1ccccc1N1CCN(C(=O)c2cn(-c3ccccc3)nc2-c2cccnc2)CC1 | 39.2% (active)
Cc1ccc(CNS(=O)(=O)c2ccc3c(c2)N(C)CCO3)cc1 | -2.13%
CCn1c(SCC(=O)NNC(=O)c2ccc(OC)cc2)nnc1C(C)C | -2.63%
O=c1cc(-c2ccc(O)cc2)oc2c(-c3cc(-c4cc(=O)c5c(O)cc(O)cc5o4)ccc3O)c(O)ccc12 | -1.7%
O=C(c1cc2ccccc2o1)N1CCN(c2cccc(C(F)(F)F)c2)CC1 | -15.8%
CN(CC1CCCN(CCc2cccc(C(F)(F)F)c2)C1)C(=O)c1ccc2nc[nH]c2c1 (stereo unspecified) | -2.32%
O=C(NCCCn1ccnc1)c1cc2c(s1)CCCC2 | -5.02%
Cc1ccc(SCCN2C(=O)NC(C)(C)C2=O)cc1 | 5.57%
O=C(N/N=C/c1coc2ccccc2c1=O)c1cc2ccccc2o1 | -15.3%
CC(C)NC(=O)COCc1cc(-c2ccc3c(c2)OCO3)on1 | 45.3% (active)
O=C(O)CCCCc1nc2ccccc2s1 | -9.29%
N#CC1(NC(=O)COC(=O)CCN=C2NS(=O)(=O)c3ccccc32)CCCCC1 | 12.6%
COc1cc(C(=O)NC(=S)NCc2ccco2)cc(OC)c1OC | -9.57%
COc1cccc(CNc2nc(C(F)(F)F)nc3ccccc23)c1 | -1.59%
COc1ccccc1-c1sc2ccccc2c1-c1ccc(C(C)=O)cc1 | 24.8% (active)
CC(C)(C)Nc1nc(-c2ccccn2)nc2ccccc12 | -14.9%
Cc1cccc(C(=O)NCCCN2CCCC2=O)c1 | -5.25%
Cc1ccc(OCC(=O)Nc2ccc(C(=O)O)cc2NC(=O)COc2ccc(C)c(C)c2)cc1C | -6.8%
O=C(NCCCn1ccnc1)c1ccccc1F | -3%
COCCNC(=O)C(c1ccc(C)cc1)N(C(=O)CCC(=O)Nc1ccccn1)c1cccc(C)c1 (stereo unspecified) | 32.2%
CC(C)c1ccc(/C=C/C(=O)NNC(=O)c2cccnc2)cc1 | 0.769%
COc1ccc2oc(C(=O)NCc3ccco3)c(C)c2c1 | 57% (active)
Cc1ccc(NC(=O)C2CCN(S(=O)(=O)c3ccc4c(c3)NC(=O)CO4)CC2)cc1C | -2.09%

Structure (SMILES) | inhibition
Cc1ccc(NC(=S)NCCc2ccc(Cl)cc2)c(C)c1 | 13.6%
CSc1nc(O)c(Cc2ccccc2)c(=O)[nH]1 | 13.7%
CCCNC(=O)NCc1ccc(N2CCCC2=O)cc1 | -8.65%
O=C(N/N=C/c1ccc2c(c1)OCO2)c1ccc(Cn2cc([N+](=O)[O-])cn2)o1 | 39.5% (active)
CC(C)CN(C(=O)c1cccc(S(=O)(=O)N2CCCCC2)c1)C1CCS(=O)(=O)C1 (stereo unspecified) | -6.54%
COc1cc(SC)ccc1C(=O)NCCOc1ccccc1Cl | 72.6% (active)
CC(C)c1cc(C(=O)N/N=C/C(Br)=C/c2ccccc2)n[nH]1 | 47.5% (active)
CC(C)C(=O)Nc1cccc(C(=O)Nc2ccc3c(c2)OCO3)c1 | 143% (active)
Cc1ccc(C(=O)N2CC(=O)Nc3ccc(F)cc3C2c2ccc(F)cc2)cc1 (stereo unspecified) | 2.9%
CCc1ccc(CNC(=O)CCc2nc(-c3cccs3)no2)cc1 | -8.04%
COc1ccc(N2CCN(S(=O)(=O)c3cc(Br)cnc3N)CC2)cc1 | -7.11%
O=C(Nc1ccc(S(=O)(=O)Nc2nccs2)cc1)c1cccc(S(=O)(=O)N2CCOCC2)c1 | -3.68%
CC1Cc2cc(/C(O)=C3\C(=O)C(=O)N(Cc4cccnc4)C3c3ccccc3F)ccc2O1 (stereo unspecified) | -7.46%
CCOc1ccccc1NC(=S)NC(=O)CCc1ccccc1 | -2.78%
Cc1nc(C)c(C(=O)Nc2ccc(C)c(F)c2)o1 | 0.239%
O=C(CC1Nc2ccccc2NC1=O)Nc1ccccc1NC(=O)CC1Nc2ccccc2NC1=O (stereo unspecified) | 73.6% (active)
COc1ccc(-n2c(-c3ccc(OC)c(OC)c3)n[nH]c2=S)cc1 | -6.08%
COCCCNC(=O)[C@H]1N2C(=O)c3ccccc3C2SC1(C)C (stereo partly specified) | -3.4%
Cc1ccc(Nc2ncnc3c2cnn3C)c(C)c1 | 2.4%
Cc1ccc(CNCc2ccc3c(c2)OCO3)c(C)c1 | -7.85%
O=C(Nc1ccccc1C(=O)Nc1ccncc1)c1ccc([N+](=O)[O-])cc1 | -5.25%
CCCCCCC(=O)N(O)C1CC(=O)N(c2ccccc2)C1=O (stereo unspecified) | -2.28%
COC(=O)c1ccccc1NC(=S)NC(=O)c1ccccc1F | -1.7%
Cc1cccc(NC(=O)Nc2cccc(Oc3c(F)c(F)c(F)c(F)c3F)c2)c1 | -0.582%

Structure (SMILES) | inhibition
CCCCc1nc(SCC(=O)Nc2nnc(C(C)C)s2)n[nH]1 | 24%
CC(C)/C=N/NC(=O)c1cc(Br)ccc1O | 30.6%
Cc1cccc(-n2cc(CN3CCN(C(=O)c4ncn[nH]4)CC3)c(-c3cccc(F)c3)n2)c1 | 63.8% (active)
Cc1ccc(F)c(NC(=O)CCOc2ccccc2C)c1 | 2.89%
COc1cc(/C=N/NC(=O)CNC(=O)c2ccncc2)ccc1OC(C)=O | -3.89%
CCOc1ccc(C(=O)Nc2cc(OC)ccc2OC)cc1 | 25.5%
CCOC(=O)c1sc(=NC(=O)/C=C/c2cccs2)n(C)c1C | 88% (active)
O=[N+]([O-])c1ccccc1NCc1ccccc1Cl | 8.89%
Cc1nn(CCOc2ccccc2)c(=O)n1-c1ccccc1F | 72.3% (active)
Cc1ccc(Nc2nc(Cl)c(C=O)s2)cc1 | 39.5% (active)
CCOc1ccc(N(CC(=O)Nc2cccc(OC)c2)S(C)(=O)=O)cc1 | 28.6%
Cc1nn(C)cc1S(=O)(=O)N1CCN(c2ccc(F)cc2)CC1 | -28%
Cc1ccc(-c2ccc(/C=C(\C#N)C(N)=S)o2)c([N+](=O)[O-])c1 | 19.2% (active)
Cc1ccc(-c2cc(C(=O)Nc3nn[nH]n3)c3ccccc3n2)c(C)c1 | -11.6%
COc1ccc(NC(=O)CC(NC(C)c2ccccc2)C(=O)O)cc1 (stereo unspecified) | -9.37%
COc1ccccc1N1CCN(S(=O)(=O)c2ccc(Cl)cc2)CC1 | -2.2%
CCOC(=O)C1(Cc2ccccc2C(F)(F)F)CCN(C(=O)c2cc(C)n(C)n2)CC1 | 109% (active)
O=C(CC1C(=O)NCCN1CC(c1ccccc1)c1ccccc1)NCC1CCOCC1 (stereo unspecified) | 16.2%
CN(C)CCn1c(=S)[nH]c2ccc(Cl)cc2c1=O | -8.18%
CCOC(=O)CSc1nnc(NC(=O)c2cccc(S(=O)(=O)N3CCCC3)c2)s1 | -15%
CNc1ccc(NC(C)=O)cc1[N+](=O)[O-] | -5.19%
CCCN1CCn2c3c(c4cc(Br)ccc42)CCCC31 (stereo unspecified) | 31.7% (active)
O=C(CCCCCn1c(=S)[nH]c2cc3c(cc2c1=O)OCO3)N1CCN(c2ccc(F)cc2)CC1 | -1.92%
CCCCNC(=O)CCn1nc(-c2ccc(Cl)cc2)ccc1=O | -6.39%
